According to PubChem BioAssay (Tox21):
Values joined by “and” are separate entries in the source; they are usually repeats but may differ in a detail not shown here. Identical values can stand only once. Inconclusive results are not listed. Where a call stands in place of a potency, no number is given. Active and inactive are the calls of the source. Unless noted, calls follow the shape of the full dose curve.

These compounds were tested against D(2) dopamine receptor (Homo sapiens) (UniProt P14416) (assay: Dopamine D2 receptor (DRD2) small molecule agonists, cell-based qHTS assay (AID 1963594; also: nearly all actives have a fitted effect of over 35% in size)). Details: HEK293-DRD2 cAMP HTRF, agonist mode, 30 min; series mostly up to 92.4 µM.
Sequence of D(2) dopamine receptor (Homo sapiens) (P14416 whole entry, looked up): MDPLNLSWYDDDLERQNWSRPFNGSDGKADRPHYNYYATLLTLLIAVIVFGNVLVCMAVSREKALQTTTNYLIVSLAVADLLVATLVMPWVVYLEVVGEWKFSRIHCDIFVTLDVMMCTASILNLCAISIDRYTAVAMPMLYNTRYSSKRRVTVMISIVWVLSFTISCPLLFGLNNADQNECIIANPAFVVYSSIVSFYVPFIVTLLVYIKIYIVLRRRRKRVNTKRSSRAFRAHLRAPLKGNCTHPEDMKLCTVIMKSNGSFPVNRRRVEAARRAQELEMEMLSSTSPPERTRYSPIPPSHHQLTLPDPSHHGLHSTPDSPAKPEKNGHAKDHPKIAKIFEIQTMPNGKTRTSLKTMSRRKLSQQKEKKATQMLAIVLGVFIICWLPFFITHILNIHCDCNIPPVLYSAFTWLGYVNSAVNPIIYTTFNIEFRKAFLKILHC
How it was run: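 HEK293 cells stably expressing DRD2 were cultured 24 h at 37 C, then given Ro20-1724 (0.1 mM final) and compounds for 10 min at room temperature. NKH477 (200nM) was then added for 30 min. cAMP was read by HTRF.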
Potency is read from the fitted curve at half-maximal effect.

Row | SMILES | Potency
1 | CCCCCCCCCCCCOCC1CO1 (stereo not given) | inactive
2 | CCC/C=C/C=O | inactive
3 | CCCCC(CC)COC(C)=O (stereo not given) | inactive
4 | NC[C@H](O)c1ccc(O)c(O)c1 | 16.6 µM (active)
5 | CC/C=C\C/C=C\C/C=C\CCCCCCCC(=O)O | inactive
6 | OCCNCCO | inactive
7 | CCCCC(CC)COP(=O)(O)OCC(CC)CCCC (stereo not given) | inactive
8 | OC[C@H]1O[C@@H]2O[C@H]3[C@H](O)[C@@H](O)[C@@H](O[C@H]4[C@H](O)[C@@H](O)[C@@H](O[C@H]5[C@H](O)[C@@H](O)[C@@H](O[C@H]6[C@H](O)[C@@H](O)[C@@H](O[C@H]7[C@H](O)[C@@H](O)[C@@H](O[C@H]1[C@H](O)[C@H]2O)O[C@@H]7CO)O[C@@H]6CO)O[C@@H]5CO)O[C@@H]4CO)O[C@@H]3CO | inactive
9 | O=c1[nH]cnc2[nH]ncc12 | inactive
10 | Oc1ccc2cc(SSc3ccc4cc(O)ccc4c3)ccc2c1 | inactive
11 | O=C(O)c1ccc(C(=O)O)c(C(=O)O)c1 | inactive
12 | O=C1c2ccccc2CCc2ccccc21 | inactive
13 | CCN(CC)c1ccc(C(=O)c2ccccc2C(=O)O)c(O)c1 | inactive
14 | Clc1ccc2c(c1)C(N1CCNCC1)=Nc1ccccc1O2 | inactive
15 | C=CC(=O)NCOCCCC | inactive
16 | N[C@@H](Cc1c[nH]c2ccc(O)cc12)C(=O)O | inactive
17 | O=[N+]([O-])c1ccc2nc[nH]c2c1 | inactive
18 | CN=C(NC#N)NCCSCc1nc[nH]c1C | inactive

Row | SMILES | Potency
19 | O=C(O)c1ccccc1C(c1ccc(O)cc1)c1ccc(O)cc1 | inactive
20 | CN(Cc1cnc2nc(N)nc(N)c2n1)c1ccc(C(=O)N[C@@H](CCC(=O)O)C(=O)O)cc1 | inactive
21 | CC1COc2ccccc2N1C(=O)C(Cl)Cl (stereo not given) | inactive
22 | OC1CCCC1 | inactive
23 | C[C@]12CCC(=O)C=C1CC[C@@H]1[C@@H]2[C@@H](O)C[C@@]2(C)[C@H]1CC[C@]2(O)C(=O)CO | inactive
24 | CC(C)c1ccc(S(=O)(=O)O)cc1 | inactive
25 | CC(C)CC(C)O (stereo not given) | inactive
26 | C[N+](C)(C)CCO | inactive
27 | OCC(CO)(CO)CO | inactive
28 | CC1(C)O[C@@H]2C[C@H]3[C@@H]4C[C@H](F)C5=CC(=O)C=C[C@]5(C)[C@@]4(F)[C@@H](O)C[C@]3(C)[C@]2(C(=O)CO)O1 | inactive
29 | CC(C)OC(=O)C(C)(C)Oc1ccc(C(=O)c2ccc(Cl)cc2)cc1 | inactive
30 | CCCCCCCCCCCC(=O)N(C)CC(=O)O | inactive
31 | O=C(COc1ccc(Cl)cc1)N1CCN(Cc2ccc3c(c2)OCO3)CC1 | inactive
32 | CCC(=O)O[C@H]1[C@H](O[C@@H]2[C@@H](C)[C@H](O[C@H]3C[C@@](C)(OC)[C@@H](O)[C@H](C)O3)[C@@H](C)C(=O)O[C@H](CC)[C@@](C)(O)[C@H](O)[C@@H](C)C(=O)[C@H](C)C[C@@]2(C)O)O[C@H](C)C[C@@H]1N(C)C | inactive
33 | O=C1OC2(c3ccccc31)c1cc(Br)c(O)c(Br)c1Oc1c2cc(Br)c(O)c1Br | 62 µM (active) and 60.5 µM (active) and 29.8 µM (active)
34 | Cc1cc(OCCOCC[N+](C)(C)Cc2ccccc2)ccc1C(C)(C)CC(C)(C)C | inactive
35 | NCCNCCNCCNCCN | inactive
36 | O=C1CC2(CCCC2)CC(=O)N1CCCCN1CCN(c2ncccn2)CC1 | inactive

Each compound was assayed against D(2) dopamine receptor (Homo sapiens) (UniProt P14416) (assay: Dopamine D2 receptor (DRD2) small molecule antagonists, cell-based qHTS assay (AID 1963595; active = well fitted inhibition curve with a large enough effect in the signal ratio in the repeat runs, with a control signal flat; the % refers to the signal ratio)). Details: HEK293-DRD2 cAMP HTRF antagonist mode; series mostly up to 92.4 µM.
How it was run: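 HEK293 cells stably expressing DRD2 were preincubated with 0.1 mM Ro20-1724, then with compound for 10 min at room temperature. Cells were stimulated with 200 nM NKH477 plus 12 nM quinpirole for 30 min, and cAMP was read by HTRF.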

Row | SMILES | Potency
37 | CCCCCCCCCCCCOCC1CO1 (stereo not given) | inactive
38 | CCC/C=C/C=O | inactive
39 | CCCCC(CC)COC(C)=O (stereo not given) | inactive
40 | OCCNCCO | inactive
41 | CCCCC(CC)COP(=O)(O)OCC(CC)CCCC (stereo not given) | inactive
42 | OC[C@H]1O[C@@H]2O[C@H]3[C@H](O)[C@@H](O)[C@@H](O[C@H]4[C@H](O)[C@@H](O)[C@@H](O[C@H]5[C@H](O)[C@@H](O)[C@@H](O[C@H]6[C@H](O)[C@@H](O)[C@@H](O[C@H]7[C@H](O)[C@@H](O)[C@@H](O[C@H]1[C@H](O)[C@H]2O)O[C@@H]7CO)O[C@@H]6CO)O[C@@H]5CO)O[C@@H]4CO)O[C@@H]3CO | inactive
43 | O=c1[nH]cnc2[nH]ncc12 | inactive
44 | Oc1ccc2cc(SSc3ccc4cc(O)ccc4c3)ccc2c1 | inactive
45 | O=C(O)c1ccc(C(=O)O)c(C(=O)O)c1 | inactive
46 | O=C1c2ccccc2CCc2ccccc21 | inactive
47 | CCN(CC)c1ccc(C(=O)c2ccccc2C(=O)O)c(O)c1 | inactive
48 | Clc1ccc2c(c1)C(N1CCNCC1)=Nc1ccccc1O2 | 13.7 µM (active) and 8.41 µM (active)
49 | C=CC(=O)NCOCCCC | inactive
50 | N[C@@H](Cc1c[nH]c2ccc(O)cc12)C(=O)O | inactive
51 | O=[N+]([O-])c1ccc2nc[nH]c2c1 | inactive
52 | CN=C(NC#N)NCCSCc1nc[nH]c1C | inactive
53 | O=C(O)c1ccccc1C(c1ccc(O)cc1)c1ccc(O)cc1 | inactive

Row | SMILES | Potency
54 | CN(Cc1cnc2nc(N)nc(N)c2n1)c1ccc(C(=O)N[C@@H](CCC(=O)O)C(=O)O)cc1 | inactive
55 | CCCCCCCCCCCCCC[P+](CCCC)(CCCC)CCCC | 17.1 µM (active) and 43.3 µM (active)
56 | CC1COc2ccccc2N1C(=O)C(Cl)Cl (stereo not given) | inactive
57 | OC1CCCC1 | inactive
58 | C[C@]12CCC(=O)C=C1CC[C@@H]1[C@@H]2[C@@H](O)C[C@@]2(C)[C@H]1CC[C@]2(O)C(=O)CO | inactive
59 | S=C(NC1CCCCC1)NC1CCCCC1 | inactive
60 | CC(C)c1ccc(S(=O)(=O)O)cc1 | inactive
61 | CC(C)CC(C)O (stereo not given) | inactive
62 | C[N+](C)(C)CCO | inactive
63 | OCC(CO)(CO)CO | inactive
64 | CC(C)OC(=O)C(C)(C)Oc1ccc(C(=O)c2ccc(Cl)cc2)cc1 | inactive
65 | CCCCCCCCCCCC(=O)N(C)CC(=O)O | inactive
66 | O=C(COc1ccc(Cl)cc1)N1CCN(Cc2ccc3c(c2)OCO3)CC1 | inactive
67 | CCC(=O)O[C@H]1[C@H](O[C@@H]2[C@@H](C)[C@H](O[C@H]3C[C@@](C)(OC)[C@@H](O)[C@H](C)O3)[C@@H](C)C(=O)O[C@H](CC)[C@@](C)(O)[C@H](O)[C@@H](C)C(=O)[C@H](C)C[C@@]2(C)O)O[C@H](C)C[C@@H]1N(C)C | inactive
68 | Cc1cc(OCCOCC[N+](C)(C)Cc2ccccc2)ccc1C(C)(C)CC(C)(C)C | 38.3 µM (active)
69 | NCCNCCNCCNCCN | inactive
70 | CC(=O)OC1CC(C)OC(C)O1 (stereo not given) | inactive
